Measured values published in PubChem BioAssay AID618 (Sanford-Burnham Center for Chemical Genomics, 2007).
In all, about 87,000 compounds went through this assay and about 540 (0.62%) were called active. How the calls were made is not given here. Shown is part of a subset that was picked to be rich in actives. Potency and affinity values are given separately.

test: inhibitors of MT1-MMP promoter transcription, cell-based, luciferase reporter, luminescence (AID 618); details: MT1-MMP promoter luciferase reporter cells;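 further: actives suppress MT1-MMP promoter-driven transcription so potencies describe inhibitors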

outcome, active:
CC[C@]1(O)CC2CN(CCc3c([nH]c4ccccc34)[C@@](C(=O)OC)(c3cc4c(cc3OC)N(C=O)[C@H]3[C@@](O)(C(=O)OC)[C@H](OC(C)=O)[C@]5(CC)C=CCN6CC[C@]43[C@@H]65)C2)C1 (some centres not stated)
COc1cc(C)c(C(C)C)cc1S(=O)(=O)n1cnc(C)c1
Cc1nc2ccccc2n1-c1nc(-c2ccco2)cc(C(F)(F)F)n1
Cc1[nH]nc2c1C(C1CC=CCC1)C(C#N)=C(N)O2 (configuration not stated)
N=c1cc(C2(O)CCCCC2)n2c(nc3ccccc32)s1
Cc1ccsc1C(=O)OCc1csc(-c2ccccc2)n1
CC(C)Oc1ccccc1C1CC(=O)Nc2cc3c(cc21)OCO3 (configuration not stated)
O=c1[nH]c(=O)n([C@H]2C[C@H](O)[C@@H](CO)O2)cc1F
COc1cc(C2C(C#N)=C(N)Oc3cc(N(C)C)ccc32)cc2c1OCO2 (configuration not stated)
c1ccc(-c2noc(-c3ccc4ccccc4c3)n2)cc1
O=C(O)c1cccc(COc2ccccc2Cl)c1
Cc1ccc2nc(-c3ccccc3)cn2c1
COc1ccc(-c2nc3ccccc3s2)cc1O
Cc1ccc(-c2cc(C(=O)N3CCCC3)no2)cc1
Cc1ccc2nc(SCC(=O)Nc3cc(C(F)(F)F)ccc3N3CCOCC3)[nH]c2c1
Cc1cc(C(=O)CN2C(=O)c3ccccc3S2(=O)=O)c(C)n1-c1ccccc1
Clc1cccc(-c2nc(-c3ccccn3)no2)c1

outcome, inactive:
O=C(O)c1cc(/C=N\O)ccc1OCc1ccccc1
CNC(=O)[C@@]1(C)C=C[C@@H](Cc2ccccc2)N1C(=O)OC
CCCCC(=O)Nc1ccc2oc(-c3ccncc3)nc2c1
CCn1cc(C(=O)N2CCc3ccccc3C2)c(=O)c2cc(S(=O)(=O)N3CCCCC3)ccc21
CC1C2CC(CC1(C)C)N(C(=O)Nc1ccc3nccnc3c1)C2 (configuration not stated)
O=c1cc(CSc2nnnn2-c2ccccc2)nc2nc[nH]n12
CC1CCCCC1NC(=O)C1CCN(S(=O)(=O)N2CCC3(CC2)OCCO3)CC1 (configuration not stated)
O=C(Nc1ccc(N2CCCCC2)cc1)c1ccc(F)cc1
CN(C)c1cccc(C(=O)n2cc(C(=O)c3cc(F)ccc3O)cn2)c1
Cc1onc(-c2ccccc2)c1C(=O)Nc1ccccc1N1CCOCC1
C=CCNc1nc(-c2ccccc2)nc(-n2ccnc2)n1
Cc1ccc(NC(=O)CS(=O)CC(=O)NCC2OCCc3ccccc32)c(C)c1 (configuration not stated)
CCn1c(CCNC(=O)c2cccs2)nnc1SCC(=O)NC1CCCCC1
CC1(C)CC(=O)C2=C(C1)N(CCN1CCOCC1)C1=C(C(=O)CC(C)(C)C1)C2c1cccc(F)c1
Cn1c(C(=O)N2CCCC(C(=O)NCCc3ccccc3)C2)cc2sccc21 (configuration not stated)
Cc1ccc2c(c1)c1c3n2CCN(C(=O)Cn2c(-c4ccccc4)noc2=O)C3CCC1 (configuration not stated)
Cc1nc(SCC(=O)NC2CCCC2)[nH]c(=O)c1Cc1ccccc1
CN1CCN(C2=C(Cl)C(=O)C(c3cnc(N4CCCCC4)s3)=C(Cl)C2=O)CC1
CCOC(=O)C1CCCn2c1nc1sc3c(c1c2=O)CCCC3 (configuration not stated)
COc1ccccc1NC(=O)CSc1nnnn1-c1ccc(C)cc1
COc1cccc(CNc2ccc(F)c(Cl)c2)c1OC
O=C(c1cccs1)N1CCN(S(=O)(=O)N2CCCCC2)CC1
CC(C)N(CCCNC(=O)CC1Oc2ccccc2NC1=O)Cc1ccccc1 (configuration not stated)
CCOC(=O)c1ccc(N=CC2=C(O)CC(c3ccco3)CC2=O)cc1 (configuration not stated)
COc1ccc(-n2c(Cc3cc(=O)[nH]c(=O)[nH]3)nnc2SCC(=O)N2CCCC2)cc1
CC(C)C(=O)Nc1ccc2oc(-c3cc(F)c(F)cc3Cl)nc2c1
O=C(NCCN1CCN(Cc2ccccc2Cl)CC1)Nc1ccccc1
CN(CC(=O)NCCN1CCCCCC1)S(=O)(=O)c1cccc2nsnc12
O=c1[nH]c(Nc2nc3ccccc3o2)nc2c1CCCC2
CC(=O)Nc1sc2c(c1C(N)=O)CCC2
CNC(=O)[C@@]1(Cc2ccccc2)C=C[C@@H](C)N1C(=O)OC
COc1cc(C(=O)N2CCN(C(=O)Cc3ccccc3)CC2)cc(OC)c1OC
Cc1cc2oc(=O)cc(CN3CCC(C)CC3)c2cc1Cl
CCCOc1ccc2nc(NC(=O)OC)[nH]c2c1
COc1ccc(CNC(=O)c2ccc3c(c2)N(C)C(=O)CS3=O)cc1 (configuration not stated)
O=C(CN1C(=O)C2C3C=CC(C3)C2C1=O)N1CCc2ccccc2C1 (configuration not stated)
Cc1ccnn1CCSCC(=O)O
O=S(=O)(NCc1ccc(Cl)cc1)c1cnc[nH]1
COc1cc(C2=NOC(C(=O)NCc3cccs3)C2)cc(OC)c1OC (configuration not stated)
COc1ccc(NC(=O)c2cc(OC)c(OC)c(OC)c2)cn1
CC(=O)Nc1ccc(-c2cn3ccsc3n2)cc1
Cc1cc(NC(=O)c2cc(Cl)ccc2Cl)no1
CCOC(=O)c1ccc(N2C(=O)CC(N3CCC(C(N)=O)(N4CCCCC4)CC3)C2=O)cc1 (configuration not stated)
CCn1nc(C(=O)NC2=NCCS2)c2ccccc2c1=O
CC1=NC(=O)C(N=Nc2cccc(O)c2)N1c1ccccc1 (configuration not stated)
Cc1ccc2nc(-c3cccc(-c4nc5ccc(C)cc5o4)n3)oc2c1
CCOc1ccccc1N1CC(C(=O)N2CCc3ccccc3C2)CC1=O (configuration not stated)
Cc1ccc(-c2nc(N/N=C/c3cccnc3)c3ccccc3n2)cc1
c1ccc2nc3c(nc2c1)sc1nc2ccccc2n13
NC(=O)c1ccccc1N/C=C/C(=O)c1ccc(F)cc1
COc1ccc(-c2nnc3ccc(SCC(=O)N4CCCC4)nn23)cc1
O=C1C2CC=C(Cl)CC2C(=O)N1CCc1ccccc1 (configuration not stated)
COc1ccc(-c2nnn(CC(=O)NCc3ccccc3)n2)cc1OC
Cc1cc(C(=O)COC(=O)c2n[nH]c3ccccc23)c(C)n1CC1CCCO1 (configuration not stated)
COCCOC(=O)c1[nH]c2c(c1C)C(=O)CC(c1ccc(N(C)C)cc1)C2 (configuration not stated)
CCCn1c(=O)c2c(c3ccccc31)OCC(=O)N2
CN1CCN(CCCN2c3ccccc3Sc3ccc(Cl)cc32)CC1
Nc1nonc1C(=O)NCCNCc1cc(Br)ccc1OCc1ccc(F)cc1
CCOc1ccc(OCc2ccc(C(=O)Nc3cccc(C)n3)o2)cc1
CCOc1ccc(-c2cc(CCCC(=O)NCCc3ccc(OC)c(OC)c3OC)no2)cc1
COC(=O)c1ccccc1NC(=O)c1cc(-c2cccs2)on1
CCN1CCN(C(=O)c2cc3c(=O)oc4ccc(C)cc4c3s2)CC1
Cc1cc(C(=O)CN2C(=O)c3ccccc3C2=O)c(C)n1Cc1cccs1
COc1ccc(Nc2nc(C)c3ccccc3n2)cc1
CCOC(=O)C1=C(C)NC(=O)NC1c1ccccc1Cl (configuration not stated)
Cn1c(SCc2cnc(-c3ccccc3)s2)nnc1C1COc2ccccc2O1 (configuration not stated)
O=C(Oc1ccnc2cc(Cl)ccc12)N1CCOCC1
COc1ccc(C(=O)/C=C/Nc2cccc(C)n2)cc1OC
c1ccc(N2CCCCC2)c(NC2=NCCC2)c1
O=S(=O)(c1ccc(Br)cc1)N1CCCN(Cc2ccccc2F)CC1
O=C(CCc1ccccc1)c1ccc2c(c1)OCCCO2
COc1cc(C2CC(=O)c3c([nH]c(C(=O)OCCOC(C)C)c3C)C2)cc(OC)c1OC (configuration not stated)
CCc1nnc2n1N=C(c1ccc(OC)cc1)CS2
COc1ccc(C2=Nc3cc(C)ccc3OC2)cc1
COc1ccc(CC(=O)Nc2cc(C)ccn2)cc1
Nc1nonc1C(=O)NCCNCc1ccccc1OCc1ccccc1F
O=C(c1ccc(S(=O)(=O)Nc2ccccc2)cc1)N1CCOCC1
COc1cc(OC)cc(-c2nc3cc(C)ccc3o2)c1
Cc1cc(C)nc(NC(=O)c2cc3ccccc3o2)n1
Cc1ccc(-n2ncc3c(NCCCOC(C)C)ncnc32)c(C)c1
O=C(Nc1ccccc1)NC1CC2CCC(C1)N2Cc1nnnn1Cc1ccc2c(c1)OCO2 (configuration not stated)
Cc1cc(C(=O)COC(=O)C2COc3ccccc3O2)c(C)n1CC1CCCO1 (configuration not stated)
CC(=O)Nc1cc2nn(-c3ccccc3)nc2cc1Cl
CN1CCN(c2ccccc2NC(=O)c2ccc(-c3ccccc3)cc2)CC1
CC1Cc2ccccc2N1c1nc(C2CC2)nc2c1nnn2Cc1ccccc1 (configuration not stated)
Cc1c(N/C=C/C(=O)c2ccc(Cl)cc2)c(=O)n(-c2ccccc2)n1C
O=C(c1cccs1)N1CCc2ccccc21
O=C(Nc1cccc(-c2cnc3ccccc3n2)c1)c1ccco1
O=C(Nc1cccnc1)c1c(F)c(F)c(F)c(F)c1F
CCOC(=O)Nc1cccc(Nc2ccccc2)c1
c1ccc(-c2noc(-c3ccncc3)n2)nc1
O=C(c1cccc(Cl)c1)N1CCN(c2ccccn2)CC1
OC(CN1C2=NCCN2c2ccccc21)c1ccc(Br)cc1 (configuration not stated)
CCN(Cc1ccccc1)S(=O)(=O)c1ccc2oc(C(=O)O)c(C)c2c1
O=C(O)c1ccc(COc2ccc(Cl)cc2)o1
